Unmarked numbers belong to inactive results. Some of the results follow. Active and inactive are the calls of the source.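 How the source made its calls, unless noted: active means mean inhibition over 43.08%, the solvent-only control mean plus 3 SD; inactive means the rest.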
Columns and labels:
[1] = molecular target: Nuclear receptor coactivator 3 (Homo sapiens) (UniProt Q9Y6Q9); experiment: NCOA3 GAL4-fusion reporter inhibition – cell-based, luminescence, quadruplicate, confirmation (AID 588792); conditions: HEK293 GAL4-SRC3 luciferase reporter, at 3.6 µM, active compounds read high;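 further: 0% = DMSO treated cells and 100% = gossypol at 36 µM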
[2] = system: transactivating tegument protein VP16 (Human herpesvirus 1), Gal4-VP16 luciferase reporter; experiment: repression of VP16-driven luciferase reporter – cell-based, luminescence, high throughput, counter-screen for SRC3 inhibitor project (AID 588794; in the data active means inhibition above about 30%); conditions: mammalian cells, at 3.6 µM, active compounds read high
[3] = molecular target: Protein phosphatase methylesterase 1 (Homo sapiens) (UniProt Q9Y570); experiment: human PME-1 methylesterase inhibition confirmation – biochemical, fluorescence polarization, FP-Rh probe, triplicate (AID 2171;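 active means inhibition above the hit cutoff set in the earlier primary screen, cut at about 27% in these data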;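 further: 0% = enzyme with DMSO and 100% = wells lacking PME-1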); conditions: recombinant PME-1, FP-Rh probe fluorescence polarization; at 5.9 µM; active compounds read high
[4] = molecular target: Glutathione S-transferase omega-1 (Homo sapiens) (UniProt P78417); experiment: recombinant GSTO1 blockers, retest – biochemical, fluorescence polarization, triplicate, counter-screen for RBBP9 inhibitor project, confirmation (AID 2176;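 active means inhibition above the primary screen's cutoff, its mean inhibition plus 3 SD, cut at about 35% in these data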;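 further: loss of polarization as inhibitors block binding of rhodamine sulfonate ester activity probe; 0% = GSTO1 with DMSO and 100% = wells lacking GSTO1 enzyme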); conditions: recombinant GSTO1, probe fluorescence polarization; at 5.96 µM; active compounds read high
[5] = StAR promoter reporter inhibitors, counter-screen for LRH-1 inverse agonist project, cell-based, luminescence, high throughput (AID 651611; in the data active means inhibition above about 28%); conditions: StAR promoter luciferase reporter counterscreen, at 3.6 µM, active compounds read high
[6] = molecular target: Nuclear receptor subfamily 5 group A member 2 (Homo sapiens) (UniProt O00482); experiment: NR5A2 activity suppression in reporter cells – cell-based, luminescence, confirmation (AID 651613; in the data active means inhibition above about 42%;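 further: HEK293T cells co-transfected with LRH-1 and StAR promoter luciferase reporter; 0% = vehicle wells and 100% = parental cells lacking receptor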); conditions: cell-based LRH-1 luciferase reporter, inverse agonism; at 3.6 µM; active compounds read high
[7] = molecular target: Steroidogenic factor 1 (Homo sapiens) (UniProt Q13285); experiment: inverse agonism at SF1 nuclear receptor – cell-based, luminescence, high throughput, counter-screen for LRH-1 inverse agonist project (AID 651614; in the data active means inhibition above about 44%;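 further: cells cotransfected with StAR promoter reporter and SF1 expression vector; 0% = vehicle on cells with receptor and 100% = vehicle on cells lacking receptor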); conditions: cell-based SF1 luciferase reporter, at 3.6 µM, active compounds read high
[8] = compounds suppressing VP16-driven luciferase signal – cell-based, luminescence, high throughput, counter-screen for LRH-1 inverse agonist project (AID 651615; in the data active means inhibition above about 33%); conditions: Gal4-VP16 luciferase reporter cells, at 3.6 µM, active compounds read high
[9] = molecular target: Platelet-activating factor acetylhydrolase (Homo sapiens) (UniProt Q13093); experiment: inhibition of plasma PAF acetylhydrolase – biochemical, fluorescence polarization, human, confirmation (AID 463230;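 active means mean inhibition of the triplicate above the hit cutoff set for the earlier primary screen, cut at about 25% in these data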;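 further: 0% = enzyme with DMSO and 100% = wells lacking pPAFAH enzyme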); conditions: recombinant pPAFAH, FP-Rh probe fluorescence polarization; at 3.39 µM; active compounds read high
[10] = reduced OD of T4-infected AddAB+ E. coli – absorbance, E. coli V3065, T4 phage, triplicate, AddAB inhibitor project, confirmation (AID 488942;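 active means mean inhibition above a set limit taken from the earlier primary screen, cut at about 13% in these data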;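 further: higher means less bacterial growth since AddAB block lets phage replicate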); conditions: E. coli V3065 expressing H. pylori AddAB, at 11.9 µM, active compounds read high
[11] = reduced OD of phage-infected RecBCD+ V66 E. coli – absorbance, mutant T4 phage, counter-screen for AddAB inhibitor project (AID 488955;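 active means mean inhibition above the mean of solvent-only control wells plus 3 SD, cut at about 4% in these data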;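 further: optical density read after an 18 h incubation at 37 °C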); conditions: OD growth, at 11.9 µM, active compounds read high
[12] = bacterial growth inhibitors – absorbance, counter-screen for AddAB inhibitor project, confirmation (AID 488956; in the data active means inhibition above about 25%); conditions: bacterial viability, absorbance (AddAB counterscreen); at 11.9 µM; active compounds read high
[13] = molecular target: Oxytocin receptor (Homo sapiens) (UniProt P30559); experiment: oxytocin receptor activation, retest of hits – fluorescence, CHO-OTR cells, triplicate, confirmation (AID 434963;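 active means mean activation above about 20% derived from the earlier single-dose screen, limit read from the data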;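 further: peak over minimum fluorescence ratio per well during a 100 second FLIPR read; 0% = DMSO alone and 100% = oxytocin high control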); conditions: Fluo-8 calcium fluorescence, agonist, at 3 µM, active compounds read high
[14] = molecular target: Vasopressin V1a receptor (Homo sapiens) (UniProt P37288); experiment: activators of vasopressin V1R in CHO cells – cell-based, triplicate, fluorescence, counter-screen for OXTR agonist project (AID 434991;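 active means mean activation over triplicate exceeds the hit threshold set in the earlier primary screen, cut at about 20% in these data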;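 further: peak over basal fluorescence ratio within a 100 second read; 0% = DMSO alone and 100% = 3 nM vasopressin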); conditions: Fluo-8 calcium fluorescence, at 3 µM, active compounds read high
[15] = molecular target: Nuclear receptor coactivator 1 (Homo sapiens) (UniProt Q15788); experiment: NCOA1 GAL4-fusion reporter inhibition – cell-based, luminescence, quadruplicate, confirmation (AID 588820;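 active means mean inhibition above 46.68%, the untreated control wells mean plus 3 SD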;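 further: 0% = DMSO wells and 100% = gossypol 36 µM treated wells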); conditions: HEK293 GAL4-SRC1 luciferase reporter, at 3.6 µM, active compounds read high
[16] = repression of VP16-driven luciferase reporter – cell-based, luminescence, high throughput, counter-screen for SRC1 inhibitor project (AID 588824; in the data active means inhibition above about 25%); conditions: cell-based VP16 transactivation luciferase luminescence; at 3.6 µM; active compounds read high

Chain of Nuclear receptor coactivator 1 (Homo sapiens) (Q15788 whole entry, looked up, the tested form may be a part): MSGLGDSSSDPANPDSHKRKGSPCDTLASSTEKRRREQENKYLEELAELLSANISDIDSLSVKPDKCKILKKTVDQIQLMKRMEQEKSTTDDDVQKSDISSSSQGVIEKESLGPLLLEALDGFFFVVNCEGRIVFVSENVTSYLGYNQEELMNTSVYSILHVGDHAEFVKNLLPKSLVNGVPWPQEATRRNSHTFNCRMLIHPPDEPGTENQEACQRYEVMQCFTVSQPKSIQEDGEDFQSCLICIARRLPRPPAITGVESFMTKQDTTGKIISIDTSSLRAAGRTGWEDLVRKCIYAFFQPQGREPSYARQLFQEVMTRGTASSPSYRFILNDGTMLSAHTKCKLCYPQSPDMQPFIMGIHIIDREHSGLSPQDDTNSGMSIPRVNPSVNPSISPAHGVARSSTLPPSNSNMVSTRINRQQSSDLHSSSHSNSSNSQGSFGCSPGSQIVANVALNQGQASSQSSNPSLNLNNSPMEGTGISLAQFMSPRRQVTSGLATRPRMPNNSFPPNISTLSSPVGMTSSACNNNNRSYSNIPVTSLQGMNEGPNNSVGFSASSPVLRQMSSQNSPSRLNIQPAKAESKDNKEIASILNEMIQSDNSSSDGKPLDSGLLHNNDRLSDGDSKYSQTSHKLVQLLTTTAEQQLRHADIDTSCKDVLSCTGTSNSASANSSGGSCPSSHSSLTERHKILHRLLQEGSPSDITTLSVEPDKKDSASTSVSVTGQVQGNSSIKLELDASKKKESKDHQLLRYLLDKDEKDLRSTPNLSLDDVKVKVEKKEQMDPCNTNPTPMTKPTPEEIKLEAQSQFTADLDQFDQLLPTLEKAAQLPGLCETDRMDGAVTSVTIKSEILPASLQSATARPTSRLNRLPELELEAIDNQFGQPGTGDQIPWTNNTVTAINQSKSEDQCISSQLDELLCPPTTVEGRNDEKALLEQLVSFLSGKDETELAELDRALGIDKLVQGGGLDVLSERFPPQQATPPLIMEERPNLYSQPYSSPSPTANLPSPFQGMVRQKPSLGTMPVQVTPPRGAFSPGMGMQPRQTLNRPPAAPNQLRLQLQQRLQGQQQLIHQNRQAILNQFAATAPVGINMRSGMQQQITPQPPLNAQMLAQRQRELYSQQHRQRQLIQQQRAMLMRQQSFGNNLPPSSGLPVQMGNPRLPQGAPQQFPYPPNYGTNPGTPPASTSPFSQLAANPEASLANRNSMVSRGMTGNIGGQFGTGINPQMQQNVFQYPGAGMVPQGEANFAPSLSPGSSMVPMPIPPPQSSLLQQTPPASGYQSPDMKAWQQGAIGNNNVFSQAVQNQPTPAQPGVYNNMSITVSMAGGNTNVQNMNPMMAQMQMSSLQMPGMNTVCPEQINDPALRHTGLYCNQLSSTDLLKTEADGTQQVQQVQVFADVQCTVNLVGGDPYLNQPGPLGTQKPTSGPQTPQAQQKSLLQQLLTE
Chain of Nuclear receptor coactivator 3 (Homo sapiens) (Q9Y6Q9 whole entry, looked up, the tested form may be a part): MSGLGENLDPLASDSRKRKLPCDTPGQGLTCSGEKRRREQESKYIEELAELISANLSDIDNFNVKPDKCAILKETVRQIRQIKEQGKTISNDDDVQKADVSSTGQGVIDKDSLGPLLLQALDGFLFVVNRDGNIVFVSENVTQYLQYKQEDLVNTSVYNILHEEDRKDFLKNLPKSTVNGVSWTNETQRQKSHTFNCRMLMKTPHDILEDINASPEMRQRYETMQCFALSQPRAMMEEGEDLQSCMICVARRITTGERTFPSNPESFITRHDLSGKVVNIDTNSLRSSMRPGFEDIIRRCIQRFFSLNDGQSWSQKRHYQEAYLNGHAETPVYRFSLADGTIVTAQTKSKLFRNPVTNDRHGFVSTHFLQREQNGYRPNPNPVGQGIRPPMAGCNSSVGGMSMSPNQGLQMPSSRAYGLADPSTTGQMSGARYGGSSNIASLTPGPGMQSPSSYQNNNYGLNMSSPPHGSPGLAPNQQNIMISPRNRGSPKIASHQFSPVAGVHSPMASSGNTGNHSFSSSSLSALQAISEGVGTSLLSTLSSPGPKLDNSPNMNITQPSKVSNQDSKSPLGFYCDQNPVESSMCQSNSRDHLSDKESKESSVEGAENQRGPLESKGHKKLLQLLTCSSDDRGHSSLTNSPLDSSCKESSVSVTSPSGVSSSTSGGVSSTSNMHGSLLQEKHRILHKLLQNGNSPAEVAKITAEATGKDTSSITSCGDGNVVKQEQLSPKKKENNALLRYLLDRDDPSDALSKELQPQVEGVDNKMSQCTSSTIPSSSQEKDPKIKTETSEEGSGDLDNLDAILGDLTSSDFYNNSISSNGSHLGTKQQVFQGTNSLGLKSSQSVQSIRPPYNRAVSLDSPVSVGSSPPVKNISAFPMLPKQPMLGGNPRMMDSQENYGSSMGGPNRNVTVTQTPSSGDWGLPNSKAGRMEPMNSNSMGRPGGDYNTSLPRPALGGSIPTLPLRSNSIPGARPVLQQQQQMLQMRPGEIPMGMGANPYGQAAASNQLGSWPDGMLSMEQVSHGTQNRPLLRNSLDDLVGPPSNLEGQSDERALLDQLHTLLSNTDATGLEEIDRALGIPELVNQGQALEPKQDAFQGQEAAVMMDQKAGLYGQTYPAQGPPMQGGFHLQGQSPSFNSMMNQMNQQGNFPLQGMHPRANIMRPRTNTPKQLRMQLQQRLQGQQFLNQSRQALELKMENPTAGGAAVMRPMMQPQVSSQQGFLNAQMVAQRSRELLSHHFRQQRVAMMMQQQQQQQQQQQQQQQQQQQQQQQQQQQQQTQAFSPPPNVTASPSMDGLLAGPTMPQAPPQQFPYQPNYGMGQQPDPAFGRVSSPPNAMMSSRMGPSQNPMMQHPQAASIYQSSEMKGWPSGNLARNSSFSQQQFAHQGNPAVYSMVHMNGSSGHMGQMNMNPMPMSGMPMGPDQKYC
Chain of Protein phosphatase methylesterase 1 (Homo sapiens) (Q9Y570 whole entry, looked up): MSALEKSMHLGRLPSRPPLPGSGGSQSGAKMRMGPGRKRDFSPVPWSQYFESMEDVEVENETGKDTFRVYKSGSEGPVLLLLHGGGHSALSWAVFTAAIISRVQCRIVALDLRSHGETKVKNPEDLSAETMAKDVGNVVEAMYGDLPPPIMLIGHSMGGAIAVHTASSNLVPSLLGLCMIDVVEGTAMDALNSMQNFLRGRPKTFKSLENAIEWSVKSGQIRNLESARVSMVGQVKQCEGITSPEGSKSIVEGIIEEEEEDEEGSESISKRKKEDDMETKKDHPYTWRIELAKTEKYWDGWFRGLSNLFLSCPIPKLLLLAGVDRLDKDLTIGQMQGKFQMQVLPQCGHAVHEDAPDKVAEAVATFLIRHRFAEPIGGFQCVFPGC
Chain of Steroidogenic factor 1 (Homo sapiens) (Q13285 whole entry, looked up, the tested form may be a part): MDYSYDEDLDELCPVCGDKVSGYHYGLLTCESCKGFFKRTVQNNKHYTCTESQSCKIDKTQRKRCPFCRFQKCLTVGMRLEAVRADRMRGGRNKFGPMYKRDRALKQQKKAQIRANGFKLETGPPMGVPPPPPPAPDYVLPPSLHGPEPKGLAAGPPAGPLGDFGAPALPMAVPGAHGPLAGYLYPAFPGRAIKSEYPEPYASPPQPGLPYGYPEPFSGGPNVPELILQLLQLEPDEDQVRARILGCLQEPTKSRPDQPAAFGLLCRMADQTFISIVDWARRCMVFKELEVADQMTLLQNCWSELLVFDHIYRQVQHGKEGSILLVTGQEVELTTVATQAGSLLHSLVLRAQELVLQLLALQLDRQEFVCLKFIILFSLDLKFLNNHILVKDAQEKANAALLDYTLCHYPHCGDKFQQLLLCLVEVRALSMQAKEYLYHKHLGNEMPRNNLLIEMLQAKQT
Chain of Nuclear receptor subfamily 5 group A member 2 (Homo sapiens) (O00482 whole entry, looked up): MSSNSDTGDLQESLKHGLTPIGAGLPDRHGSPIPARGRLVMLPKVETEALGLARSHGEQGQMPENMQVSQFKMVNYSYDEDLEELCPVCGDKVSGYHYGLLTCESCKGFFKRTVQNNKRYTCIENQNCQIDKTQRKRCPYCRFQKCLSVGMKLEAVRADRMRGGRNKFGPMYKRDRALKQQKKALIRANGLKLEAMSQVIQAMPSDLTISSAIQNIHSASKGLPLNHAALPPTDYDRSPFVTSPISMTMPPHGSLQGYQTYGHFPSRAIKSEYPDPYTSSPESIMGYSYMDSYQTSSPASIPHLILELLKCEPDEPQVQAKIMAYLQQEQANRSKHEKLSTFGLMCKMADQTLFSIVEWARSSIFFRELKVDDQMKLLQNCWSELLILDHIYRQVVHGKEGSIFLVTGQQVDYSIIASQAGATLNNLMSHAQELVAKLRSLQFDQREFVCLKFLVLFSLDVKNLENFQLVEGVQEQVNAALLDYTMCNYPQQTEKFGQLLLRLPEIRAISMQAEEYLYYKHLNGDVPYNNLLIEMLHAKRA
Chain of Vasopressin V1a receptor (Homo sapiens) (P37288 whole entry, looked up, the tested form may be a part): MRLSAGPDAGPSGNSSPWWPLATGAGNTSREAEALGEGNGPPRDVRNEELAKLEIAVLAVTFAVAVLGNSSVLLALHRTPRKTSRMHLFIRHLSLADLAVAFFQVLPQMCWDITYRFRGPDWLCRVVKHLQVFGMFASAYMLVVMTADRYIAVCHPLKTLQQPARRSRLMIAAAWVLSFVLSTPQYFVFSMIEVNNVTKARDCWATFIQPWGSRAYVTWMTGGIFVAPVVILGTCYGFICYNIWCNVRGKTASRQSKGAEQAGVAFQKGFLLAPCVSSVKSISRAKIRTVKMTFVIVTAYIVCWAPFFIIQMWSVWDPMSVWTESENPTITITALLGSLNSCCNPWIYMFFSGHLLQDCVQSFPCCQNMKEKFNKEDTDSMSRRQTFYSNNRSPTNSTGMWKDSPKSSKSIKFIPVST
Chain of Glutathione S-transferase omega-1 (Homo sapiens) (P78417 whole entry, looked up): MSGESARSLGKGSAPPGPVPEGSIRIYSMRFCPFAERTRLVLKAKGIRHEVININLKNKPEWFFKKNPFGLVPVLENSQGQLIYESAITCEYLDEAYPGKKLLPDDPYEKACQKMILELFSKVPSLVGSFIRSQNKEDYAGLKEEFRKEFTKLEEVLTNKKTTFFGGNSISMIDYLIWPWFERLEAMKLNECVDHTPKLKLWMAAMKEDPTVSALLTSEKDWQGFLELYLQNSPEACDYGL

CCN(CCCl)c1cc(CN(C)C)cc(NC(=O)c2ccc(C(=O)Nc3cc(CN(C)C)cc(N(CC)CCCl)c3)cc2)c1
inhibition [1]: 94.8% (active) | inhibition [2]: 92% (active)

Oc1ccc(/C=N/NP(=S)(c2ccccc2)c2ccccc2)c(O)c1O
inhibition [3]: -8.43%

COc1ccc(-n2c(/C=C/c3ccc(O)c(O)c3)nc3ccccc3c2=O)cc1
inhibition [3]: -10.6%

CCOC(=O)c1c(NS(=O)(=O)c2ccccc2)n(CCCOC)c2nc3ccccc3nc12
inhibition [3]: 0.94%

O=C(O)COc1ccccc1/C=C1\C(=O)NC(=O)N(CCC2=CCCCC2)C1=O
inhibition [4]: 9.09%

Cn1ncnc2c(=O)n(C)c(=O)nc1-2
inhibition [3]: 43.2% (active) | inhibition [5]: 76.9% (active) | inhibition [6]: 92.6% (active) | inhibition [7]: 84.3% (active) | inhibition [8]: 87.6% (active)

O=c1[nH]c(=S)[nH]c(O)c1N=Nc1ccc(S(=O)(=O)N2CCc3ccccc32)cc1
inhibition [3]: 46% (active) | inhibition [5]: 35% (active) | inhibition [6]: 49.8% (active) | inhibition [7]: 47.9% (active) | inhibition [8]: 7.96%

Cc1c(C(=O)N2CCC3(CC2)OCCO3)sc2ncnc(N3CCN(c4ccccn4)CC3)c12
inhibition [1]: -7.87% | inhibition [2]: -13.2%

C[C@H]1CCC/C=C/C2C[C@H](O)CC2[C@H](O)/C=C/C(=O)O1 (some centres undefined)
inhibition [1]: 69.2% (active) | inhibition [2]: 80.2% (active)

O=C(CN1CC=C(c2ccccc2)CC1)Nc1c(Cl)cccc1Cl
inhibition [3]: 28.2% (active)

Cc1nn(-c2ccccc2)c(C)c1NC(=O)COC(=O)Cc1ccccc1
inhibition [9]: 43.1% (active)

NP(=O)(OCCCCc1ccccc1)Oc1ccccc1Cl (centres undefined)
inhibition [3]: 47.4% (active)

CN(C)S(=O)(=O)c1cc(C(=O)N2CCC(C(=O)O)(c3ccccc3)CC2)ccc1Cl
inhibition [10]: 85.5% (active) | inhibition [11]: 1.24% | inhibition [12]: 26.1% (active)

O=C(CF)NC(Nc1cccc2cccnc12)C(Cl)(Cl)Cl (centres undefined)
inhibition [3]: 53% (active)

CCn1nc(/C=C/c2ccccc2)nc2c(=O)n(C)c(=O)nc1-2
inhibition [1]: 39.2% | inhibition [2]: 9.67%

CC(Cc1ccccc1)NCCC(c1ccccc1)c1ccccc1 (centres undefined)
activation [13]: 11.2% | activation [14]: 4.33%

CC(=C1C(=O)c2ccccc2C1=O)N1CCN(CCN=Cc2c(O)n(C)c(=O)n(C)c2=O)CC1
inhibition [1]: -8.5% | inhibition [2]: -5.29%

COc1ccc(OC(=O)N(C)C)c(CN(C)C)c1
inhibition [1]: 5.12% | inhibition [2]: -6.66%

CC1=CC2/C=C(\C)CCC(O)C(O)/C=C/C(=O)C23C(=O)NC(CC(C)C)C3C1C (centres undefined)
inhibition [1]: 36% | inhibition [2]: 54.8% (active)

CCCCn1c(O)c(C(C)=Nc2ccc(C(=O)O)cc2)c(=O)[nH]c1=O
inhibition [1]: 1.79% | inhibition [2]: 12.1%

Cc1ccc(N=C(/N=C(\N)N[N+](=O)[O-])Nc2ccc(C)cc2)cc1
inhibition [1]: -0.99% | inhibition [2]: 1.74%

CSCCC(c1nnnn1-c1ccc2c(c1)OCCO2)N1CCC(n2c(=O)[nH]c3ccccc32)CC1 (centres undefined)
inhibition [1]: 15% | inhibition [2]: 14.7% | inhibition [15]: -22.6% | inhibition [16]: 20.9%

O=c1[nH]c2ccccc2n1C1CCN(C(c2nnnn2Cc2ccccc2)C2CC2)CC1 (centres undefined)
inhibition [1]: 22.8% | inhibition [2]: 20.9%

O=c1[nH]c(=O)n(CCC2=CCCCC2)c(O)c1C=NC1CCN(Cc2ccccc2)CC1
inhibition [1]: -0.53% | inhibition [2]: 36.4% (active)

CCCCCCCn1c(=O)c(C(=O)Nc2cnccn2)c(O)c2ccccc21
inhibition [1]: -22.1% | inhibition [2]: -5.22%

CNC(=O)c1cccn(Cc2cccc(C(F)(F)F)c2)c1=O
inhibition [1]: 19.5% | inhibition [2]: -23.9% | inhibition [15]: -26.7% | inhibition [16]: -25.9%

COc1ccc(-n2c(O)c(C(C)=NCCCn3ccnc3)c(=O)[nH]c2=O)cc1
inhibition [1]: 31.6% | inhibition [2]: 32.6% (active)

O=C(CSC1c2ccccc2-c2ccccc21)N/N=C/c1ccccc1O
inhibition [1]: 17.4% | inhibition [2]: 21.9% | inhibition [15]: 13.8% | inhibition [16]: 18%

C=C1C(C)C2C(Cc3ccccc3)NC(=O)C23OC(=O)/C=C/C(O)CCCC(C)C/C=C/C3C1O (centres undefined)
inhibition [1]: 10.6% | inhibition [2]: 22.1%

O=c1[nH]c2ccccc2n1C1CCN(C(CCc2ccccc2)c2nnnn2-c2ccc3c(c2)OCCO3)CC1 (centres undefined)
inhibition [1]: 30.3% | inhibition [2]: 48.9% (active)

Cc1cc(C)cc(NC2=NCCCS2)c1
inhibition [1]: -10.4% | inhibition [2]: 1.9%

COC1=CC2C3Cc4ccc(OC)c(O)c4C2(CCN3C)CC1=O (centres undefined)
inhibition [1]: 7% | inhibition [2]: 11.3%

COC(=O)[C@@H]1[C@@H](C(=O)OC)C2(c3ccccc3-c3ccccc32)N(c2ccc(Cl)cc2)N1C#N
inhibition [1]: -0.96% | inhibition [2]: 30.6% (active)

Cc1c2ccncc2c(C)c2c1[nH]c1ccccc12
inhibition [1]: 24% | inhibition [2]: 45.9% (active) | inhibition [15]: 25.6% | inhibition [16]: 42.1% (active)

COc1cccc(C(c2nnnn2Cc2ccccc2)N2CCC(n3c(=O)[nH]c4ccccc43)CC2)c1OC (centres undefined)
inhibition [1]: 25.4% | inhibition [2]: 8.5% | inhibition [15]: -25.2% | inhibition [16]: 20.2%
